Out of some 1,400 compounds screened, about 350 (25%) were called active. Not shown: some 2% with an inconclusive outcome. The rule behind the calls is not given here. Not all results are given here. Results with a measured potency or affinity are listed apart.
Assay: inhibitors of Clostridioides difficile proliferation – 4-point retest, confirmation (AID 1224921);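 note: plate controls were DMSO wells for no effect and levofloxacin 16 µg/mL wells for full effect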
Conditions: Clostridioides difficile clinical isolate growth, OD600, 24 h, stronger effect = lower value; at 30 µM unless noted

Max activity, inactive:
CCC(=O)N(C)C[C@@H]1Oc2cc(C#CCC3CCCC3)ccc2S(=O)(=O)N([C@H](C)CO)C[C@H]1C 29.4%
COc1cc(O)c2c(c1)oc(=O)c1c3cc(O)c(O)cc3oc21 14.5%
CNC(=O)C[C@@H]1CC[C@H]2[C@@H](COc3ccc(NC(=O)c4ccccc4F)cc3C(=O)N2C)O1 -11.2% [at 1.95 µM]
CNC(=O)C[C@H]1CC[C@H]2[C@H](COc3ccc(NC(=O)c4ccccc4F)cc3C(=O)N2C)O1 -13.3% [at 1.95 µM]
O=C(Nc1ccc2c(c1)OCO2)N[C@@H]1C=C[C@H](CC(=O)N2CCN(c3ccccc3)CC2)O[C@H]1CO 18.2%
CO[C@@H]1CN(C)C(=O)c2ccc(NC(=O)c3ccc(F)cc3)cc2OC[C@H](C)N(C(=O)CN(C)C)C[C@@H]1C -20.6% [at 1.95 µM]
CNC[C@H]1Oc2cc(-c3ccccc3F)ccc2S(=O)(=O)N([C@H](C)CO)C[C@H]1C 25.6%
C[C@@H]1CN([C@H](C)CO)C(=O)Cc2cc(NC(=O)C3CC3)ccc2O[C@@H]1CN(C)Cc1ccc(-c2ccccc2)cc1 43.1% [at 35 µM]
CC(C)C#Cc1ccc2c(c1)O[C@H](CN(C)Cc1ccncc1)[C@@H](C)CN([C@H](C)CO)S2(=O)=O 51.9%
CO[C@H]1CN(C)C(=O)c2cc(NC(=O)Nc3ccccc3F)ccc2OC[C@@H](C)N(CC2CC2)C[C@@H]1C -19.6% [at 1.95 µM]
CO[C@@H]1CN(C)C(=O)c2ccc(NC(C)=O)cc2OC[C@@H](C)N(Cc2cccc(F)c2)C[C@@H]1C 16.8%
CCS(=O)(=O)Nc1ccc2c(c1)C(=O)N(C)C[C@@H](OC)[C@H](C)CN(CC1CCCC1)[C@H](C)CO2 -10.9% [at 1.95 µM]
C[C@@H]1CN([C@H](C)CO)S(=O)(=O)c2ccc(C#CCC3CCCC3)cc2O[C@H]1CN(C)C(=O)CC1CC1 15.9%
COc1cccc(NC(=O)N[C@H]2CC[C@H](CC(=O)Nc3ccc(-c4ccccc4)cc3)O[C@H]2CO)c1 32.5%
COc1cccc(-c2ccc3c(c2)O[C@@H](CN(C)Cc2cccnc2)[C@H](C)CN([C@H](C)CO)S3(=O)=O)c1 34.9%
C[C@@H]1CN([C@H](C)CO)C(=O)c2cccc(NC(=O)c3nc4ccccc4s3)c2O[C@H]1CN(C)Cc1ccc2c(c1)OCO2 20.2%
O=C(C[C@H]1C[C@H]2c3cc(NC(=O)C4CCC4)ccc3O[C@H]2[C@H](CO)O1)NCCc1ccccc1 -11.7% [at 1.95 µM]
CCC(=O)N1C[C@H](C)[C@H](OC)CN(C)C(=O)c2ccc(NC(=O)Nc3ccc(Cl)cc3)cc2OC[C@H]1C 20%
Cc1ccccc1S(=O)(=O)NCC[C@H]1CC[C@H](NC(=O)Nc2cccc(Cl)c2)[C@H](CO)O1 6.17% [at 35 µM]
CCC(=O)N[C@@H]1CC[C@@H](CC(=O)NCc2ccccc2F)O[C@@H]1CO -13% [at 8 µM]
CCC(=O)N[C@@H]1CC[C@H](CC(=O)NCc2ccccc2F)O[C@@H]1CO -16.5% [at 8 µM]
CCC(=O)N[C@H]1CC[C@H](CC(=O)NCc2ccccc2F)O[C@H]1CO -6.85% [at 0.5 µM]
N#C[C@H]1[C@H](c2ccc(C#Cc3ccccc3F)cc2)[C@@H](CO)N1C(=O)C1CCC1 26.9%
C[C@@H]1CN([C@H](C)CO)S(=O)(=O)c2ccc(C#CC3CCCCC3)cc2O[C@@H]1CN(C)Cc1cccnc1 42.2%
CO[C@H]1CN(C)C(=O)c2ccc(NC(=O)c3ccc(F)cc3)cc2OC[C@H](C)N(C(=O)CN(C)C)C[C@@H]1C -12.9%
COc1ccccc1C#Cc1ccc2c(c1)O[C@@H](CN(C)Cc1cccnc1)[C@H](C)CN([C@H](C)CO)S2(=O)=O 35.7%
O=C(C[C@H]1C[C@@H]2c3cc(NC(=O)Nc4ccc(C(F)(F)F)cc4)ccc3O[C@@H]2[C@H](CO)O1)NCc1ccc2c(c1)OCO2 9.19%
C[C@@H]1CN([C@@H](C)CO)S(=O)(=O)c2ccc(C#CCC3CCCC3)cc2O[C@H]1CN(C)C(=O)c1ccccn1 25.9%
CO[C@H]1CN(C)C(=O)c2ccc(NC(=O)C3CC3)cc2OC[C@@H](C)N(Cc2cccc(F)c2)C[C@H]1C 15.9%
CO[C@H]1CN(C)C(=O)c2ccc(NC(=O)c3ccc(F)cc3)cc2OC[C@@H](C)N(C(=O)CN(C)C)C[C@@H]1C -6.76% [at 0.5 µM]
C[C@H]1CN([C@@H](C)CO)S(=O)(=O)c2ccc(C#CC3CC3)cc2O[C@@H]1CN(C)Cc1cccnc1 36.4%
COc1ccccc1C#Cc1ccc2c(c1)O[C@@H](CN(C)Cc1ccncc1)[C@H](C)CN([C@H](C)CO)S2(=O)=O 34.5%
CO[C@@H]1CN(C)C(=O)c2cc(NC(C)=O)ccc2OC[C@@H](C)N(CCc2ccccc2)C[C@@H]1C 18.4%
CO[C@@H]1CN(C)C(=O)c2ccc(NC(=O)c3nc4ccccc4s3)cc2OC[C@H](C)N(Cc2ccncc2)C[C@H]1C 21.3%
COc1ccc(NC(=O)Nc2ccc3c(c2)[C@H]2C[C@H](CC(=O)N4CCc5ccccc5C4)O[C@@H](CO)[C@H]2O3)cc1 -11.6% [at 0.5 µM]
CCCC(=O)Nc1ccc2c(c1)OC[C@@H](C)N(C(=O)Cc1cccnc1)C[C@@H](C)[C@H](OC)CN(C)C2=O -13.6% [at 1.95 µM]
COCC(=O)N(C)C[C@@H]1Oc2cc(C#Cc3ccccc3)ccc2S(=O)(=O)N([C@@H](C)CO)C[C@@H]1C 7.66%
CO[C@@H]1CN(C)C(=O)c2ccc(NC(=O)c3nc4ccccc4s3)cc2OC[C@@H](C)N(Cc2cccnc2)C[C@@H]1C 29.5%
CO[C@H]1CN(C)C(=O)c2cc(NC(=O)c3ccccc3)ccc2OC[C@@H](C)N(C)C[C@H]1C 10.4%
Cc1ccc(S(=O)(=O)N2C[C@H](O)COC[C@H]3O[C@H](CC(=O)NCc4ccc(Cl)c(Cl)c4)CC[C@@H]32)cc1 26.4% [at 8 µM]
COc1ccc(S(=O)(=O)N2C[C@@H](O)COC[C@H]3O[C@H](CC(=O)NCc4ccc(Cl)c(Cl)c4)CC[C@@H]32)cc1 33.9% [at 0.5 µM]
Cc1ccc(S(=O)(=O)N2C[C@@H](O)COC[C@@H]3O[C@@H](CC(=O)NCC4CCCCC4)CC[C@H]32)cc1 22.7% [at 8 µM]
C[C@H](CO)N1C[C@H](C)[C@H](CN(C)Cc2cccnc2)Oc2cc(C#CC3CCCCC3)ccc2S1(=O)=O 30.4%
C[C@@H]1CN([C@@H](C)CO)C(=O)Cc2cc(N(C)C)ccc2O[C@@H]1CN(C)Cc1ccc(-c2ccccc2)cc1 57.8%
C[C@@H]1CN([C@H](C)CO)C(=O)c2cc(-c3ccccc3)cnc2O[C@@H]1CN(C)Cc1ccccn1 -13.1% [at 1.95 µM]
O=C(C[C@@H]1C[C@@H]2c3cc(NC(=O)Nc4ccc(C(F)(F)F)cc4)ccc3O[C@@H]2[C@H](CO)O1)NCc1ccc2c(c1)OCO2 9.21% [at 1.95 µM]
CC(C)NC(=O)N[C@H]1CC[C@H](CC(=O)NCCCN(C)C)O[C@H]1CO -16.5% [at 1.95 µM]
C[C@@H]1CN([C@H](C)CO)C(=O)c2c(c3ccccc3n2C)-c2ccccc2CO[C@@H]1CN(C)S(=O)(=O)c1cccc(F)c1 42% [at 35 µM]
